Laboratory results as given in ChEMBL document CHEMBL1157539, “Thousands of chemical starting points for antimalarial lead identification” (Nature, 2010).

Each molecule was assayed on Plasmodium falciparum (assay: GSK_TCMDC: Inhibition of Plasmodium falciparum 3D7 in whole red blood cells, using parasite LDH activity as an index of growth. Test compounds present at 2uM).
Type: functional

**Q.** Which Inhibition does the source give for `CCn1cnc2c(N3CCCS3(=O)=O)cc(C(=O)N[C@@H](Cc3ccccc3)[C@H](O)CNC(C)(C)c3cccc(C(F)(F)F)c3)cc21` here?
**A.** 99%

**Q.** Which Inhibition does the source give for `O=C(CCc1ccccc1)NC(c1ccc(Cl)cc1)c1ccc2cccnc2c1O` (stereo not given) here?
**A.** 95%

**Q.** With `Cc1cc(NC(=O)c2ccco2)ccc1OC1CCN(Cc2ccc(F)cc2)C1.O=C(O)C(F)(F)F` (stereo not given) as the molecule, how does the Inhibition read?
**A.** 96%

**Q.** How did the Inhibition turn out when `COc1ccc2nccc([C@@H](O)CN3CCC(NC(=O)C(c4cc5ccccc5o4)N4CCN(C(c5ccccc5)c5ccccc5)CC4)CC3)c2c1` (stereo not given in full) was run?
**A.** 100%

**Q.** `O=c1cc(NCCCNC(CNCCc2ccccc2)c2cc(Br)cc(Br)c2)[nH]c2ccccc12` (stereo not given) was tested. Which Inhibition did it give?
**A.** 93%

**Q.** Which Inhibition does the source give for `CN1CCN(c2ccc(Nc3c4ccccc4nc4ccccc34)cc2)CC1` here?
**A.** 100%

**Q.** For `CCN(CCCN1CCCCC1)c1cc(C)nc(Nc2ccc(C)c(Cl)c2)n1.O=C(O)C(F)(F)F`, which Inhibition is on record?
**A.** 100%

**Q.** How did the Inhibition turn out when `Cc1c(CCC#N)c(NCc2ccccc2)n2c(nc3ccccc32)c1C#N` was run?
**A.** 100%

**Q.** `Cl.N#Cc1ccc2c(c1)CCN(CCC1CCC(NC(=O)/C=C/c3nc4ccccc4s3)CC1)CC2` (stereo not given) was tested. Which Inhibition did it give?
**A.** 90%

**Q.** Which Inhibition does the source give for `O=C(Nc1ccc(Cl)cc1C(=O)Nc1ccncc1)c1ccc(Cl)cc1Cl` here?
**A.** 99%

**Q.** `CCCCN1CC[C@@H](CCC(O)c2cc(OCCC)nc3ccc(OC)cc23)[C@@H](CC)C1.O=C(O)C(=O)O` (stereo not given in full) was tested. Which Inhibition did it give?
**A.** 100%

**Q.** `CC(C)N1CCN(C(CN2CCN(CCCOc3ccc4nonc4c3)CC2)c2ccc(F)cc2)CC1.Cl` (stereo not given) was tested. Which Inhibition did it give?
**A.** 97%

**Q.** With `CC(O)C1CCCCN1C(=O)c1cccc(-c2cccc(-c3nc4cc(C(F)(F)F)ccc4[nH]3)c2)c1` (stereo not given) as the molecule, how does the Inhibition read?
**A.** 100%

**Q.** `COc1cccc(CN2CCCC(CCC(=O)Nc3ccc(C(F)(F)F)cc3)C2)c1O` (stereo not given) was tested. Which Inhibition did it give?
**A.** 98%

**Q.** How did the Inhibition turn out when `O=C(Nc1ccc(Cn2ncc(N3CCCNCC3)c(Cl)c2=O)cc1)Nc1ccc(-c2ccccc2)cc1` was run?
**A.** 93%

**Q.** How did the Inhibition turn out when `Cn1cncc1-c1ccc2ncnc(Nc3ccc(OCc4ccccc4)cc3)c2c1` was run?
**A.** 100%

**Q.** Which Inhibition does the source give for `CCC(=O)c1ccc(-c2ccc(=O)n(CC(=O)N(CCN(CC)CC)Cc3ccc(-c4ccc(C(F)(F)F)cc4)cc3)n2)cc1` here?
**A.** 98%

**Q.** `CC(Cc1ccc(NC(=O)c2ccc(NCCc3ccccc3)cc2)cc1)NCCc1cccc(Cl)c1.Cl` (stereo not given) was tested. Which Inhibition did it give?
**A.** 92%

**Q.** `O=C1C(c2ccccc2)=C(Nc2cccc([N+](=O)[O-])c2)c2ccccc21` was tested. Which Inhibition did it give?
**A.** 88%

**Q.** `CN(Cc1cccc(O)c1)C1CCN(c2cc(NC(=O)c3cccc(F)c3)ccn2)CC1.O=C(O)C(F)(F)F` was tested. Which Inhibition did it give?
**A.** 98%

**Q.** For `CC(C)C1C(O)=C(c2ccc3ccccc3c2)C(=O)N1Cc1ccsc1` (stereo not given), which Inhibition is on record?
**A.** 88%

**Q.** With `C=CCn1c(Sc2ccc(C#N)c([N+](=O)[O-])c2)nnc1-c1cc(OC)cc(OC)c1` as the molecule, how does the Inhibition read?
**A.** 96%

**Q.** For `CCCN(Cc1nnc(-c2cccs2)o1)C(=O)CSc1nnnn1-c1cc(C)cc(C)c1`, which Inhibition is on record?
**A.** 92%

**Q.** With `NC(=O)c1ccccc1OCC(=O)Nc1cccc(-c2cccc(-c3nc4ccccc4[nH]3)c2)c1` as the molecule, how does the Inhibition read?
**A.** 88%

**Q.** `COc1cc(NC(=O)c2sc(-c3ccc(Cl)cc3)cc2NC(=O)CN2CCCC2)ccc1OCCN1CCCC1.Cl` was tested. Which Inhibition did it give?
**A.** 86%

**Q.** With `Cc1ccc(Oc2ccc(NC(=O)CNc3ccccc3N3CCCC3=O)cc2)cc1` as the molecule, how does the Inhibition read?
**A.** 98%

**Q.** Which Inhibition does the source give for `Cl.N#Cc1ccc2c(c1)CCN(CCC1CCC(NC(=O)/C=C/c3ccc4[nH]ccc4c3)CC1)CC2` (stereo not given) here?
**A.** 93%

**Q.** With `CCOC(=O)c1ccc(NC(=O)Nc2cccc(-c3ccc(-c4nc5ccccc5[nH]4)cc3)c2)cc1` as the molecule, how does the Inhibition read?
**A.** 100%

**Q.** Which Inhibition does the source give for `O=C(O)C(F)(F)F.Oc1ccc(CCCNc2nc(NCc3cccc4ccccc34)nc(NC3CCNCC3)n2)cc1` here?
**A.** 91%

**Q.** `CN(C)Cc1c(O)ccc2[nH]c(-c3cccc(F)c3)nc12` was tested. Which Inhibition did it give?
**A.** 99%

**Q.** With `O=[N+]([O-])c1ccccc1/C=N/Nc1ccnc2ccc(C(F)(F)F)cc12` as the molecule, how does the Inhibition read?
**A.** 100%

**Q.** Which Inhibition does the source give for `Cc1ncccc1C(=O)Nc1cccc(-c2cccc(-c3nc4cc(C(F)(F)F)ccc4[nH]3)c2)c1` here?
**A.** 96%

**Q.** Which Inhibition does the source give for `COc1cc(NC(=O)CCCN2CCN(c3cccc(Cl)c3Cl)CC2)ccc1N1CCN(C(C)C)CC1.Cl` here?
**A.** 99%

**Q.** How did the Inhibition turn out when `CN1CCC(C(=O)Nc2ccc(-c3ccc(-c4nc5cc(C(F)(F)F)ccc5[nH]4)s3)cc2)CC1` was run?
**A.** 100%

**Q.** How did the Inhibition turn out when `CCOc1c(Cl)cc(Cl)cc1CNCCCNc1nc2ccccc2[nH]1.Cl` was run?
**A.** 94%

**Q.** `Cc1ncccc1-c1cccc2c(NC(=O)Nc3ccc4nccc(N5CCN(C)CC5)c4c3)cccc12.Cl` was tested. Which Inhibition did it give?
**A.** 100%

**Q.** With `Clc1ccc(CNCCCCCCNCc2ccc(Cl)cc2)cc1.O=C(O)c1ccc2ccccc2c1O` as the molecule, how does the Inhibition read?
**A.** 96%

**Q.** Which Inhibition does the source give for `O=C(/C=C/C=C/c1ccccc1)NCCCCCN1CCC(c2c[nH]c3ccccc23)CC1` here?
**A.** 85%

**Q.** For `Cc1ccc2nc(C)cc(Nc3ccccc3O)c2c1.Cl`, which Inhibition is on record?
**A.** 96%

**Q.** `Cc1ccc(Cc2c(C)nc3nc(N)nc(N)c3c2C)cc1.Cl` was tested. Which Inhibition did it give?
**A.** 93%
